PMC11062922 (Nature Chemical Biology, 2023)
Where two headings read alike, the source gives them in different places.

Columns and labels:
Design in all cases: species or system human, MV4-11 + K-562 + COLO205 + SK-N-BE2 + OVCAR-8
[1] = test system: AKT2; settings: read-out: apparent Kd, n = 1
[2] = test system: AKT3; settings: read-out: apparent Kd, n = 1
[3] = test system: MAP2K2; settings: read-out: apparent Kd, compound concentrations: 100 nM and 1000 nM (sheet 'Samples'), n = 1
[4] = test system: MYLK3; settings: read-out: apparent Kd, compound concentrations: 100 nM and 1000 nM (sheet 'Samples'), n = 1
[5] = test system: NQO1; settings: read-out: apparent Kd, n = 1
[6] = test system: RIOK2; settings: read-out: apparent Kd, n = 1
[7] = test system: AGK; settings: read-out: apparent Kd, n = 1
[8] = test system: EGFR; settings: read-out: apparent Kd; compound concentrations:100 nM and 1000 nM (sheet 'Samples'); n = 1
[9] = test system: HSP90B1; settings: read-out: apparent Kd; compound concentrations:100 nM and 1000 nM (sheet 'Samples'); n = 1
[10] = test system: MTHFD1; settings: read-out: apparent Kd; compound concentrations:100 nM and 1000 nM (sheet 'Samples'); n = 1
[11] = test system: NNT; settings: read-out: apparent Kd, n = 1
[12] = test system: AKT1; settings: read-out: apparent Kd, n = 1
[13] = test system: ATM; settings: read-out: apparent Kd; compound concentrations:100 nM and 1000 nM (sheet 'Samples'); n = 1
[14] = test system: CAMK4; settings: read-out: apparent Kd; compound concentrations:100 nM and 1000 nM (sheet 'Samples'); n = 1
[15] = test system: JAK2; settings: read-out: apparent Kd; compound concentrations:100 nM and 1000 nM (sheet 'Samples'); n = 1
[16] = test system: MAP2K1; settings: read-out: apparent Kd, n = 1
[17] = test system: PRKCD; settings: read-out: apparent Kd; compound concentrations:100 nM and 1000 nM (sheet 'Samples'); n = 1
[18] = test system: PRKCQ; settings: read-out: apparent Kd; compound concentrations: 100 nM and 1000 nM (sheet 'Samples'), CATDS: 0.49835750263786499; n = 1
[19] = test system: PRKCZ; settings: read-out: apparent Kd; compound concentrations:100 nM and 1000 nM (sheet 'Samples'); n = 1
[20] = test system: TTN; settings: read-out: apparent Kd; compound concentrations:100 nM and 1000 nM (sheet 'Samples'); n = 1
[21] = test system: CDK17; settings: read-out: apparent Kd; compound concentrations: 100 nM and 1000 nM (sheet 'Samples'), CATDS: 6.2311196568293398E-2; n = 1
[22] = test system: CLK4; settings: read-out: apparent Kd; compound concentrations: 100 nM and 1000 nM (sheet 'Samples'), CATDS: 7.8018331182730397E-2; n = 1
[23] = test system: MAPKAPK2; settings: read-out: apparent Kd, compound concentrations: 100 nM and 1000 nM (sheet 'Samples'), n = 1
[24] = test system: PIP4K2C; settings: read-out: apparent Kd; compound concentrations: 100 nM and 1000 nM (sheet 'Samples'), CATDS: 6.1582136800339998E-2; n = 1
[25] = test system: PRKAG2; settings: read-out: apparent Kd; compound concentrations: 100 nM and 1000 nM (sheet 'Samples'), CATDS: 7.1492957845938399E-2; n = 1
[26] = test system: TNIK; settings: read-out: apparent Kd; compound concentrations: 100 nM and 1000 nM (sheet 'Samples'), CATDS: 6.4996238797789693E-2; n = 1
[27] = test system: VDAC3; settings: read-out: apparent Kd; compound concentrations: 100 nM and 1000 nM (sheet 'Samples'), CATDS: 6.7332646365255294E-2; n = 1
[28] = test system: ADRBK1; settings: read-out: apparent Kd, n = 1
[29] = test system: MAPK14; settings: read-out: apparent Kd, n = 1
[30] = test system: MAPK9; settings: read-out: apparent Kd; compound concentrations: 100 nM and 1000 nM (sheet 'Samples'), CATDS: 0.17242966969454199; n = 1
[31] = test system: FLT3; settings: read-out: apparent Kd; compound concentrations: 100 nM and 1000 nM (sheet 'Samples'), CATDS: 0.87351473919373701; n = 1
[32] = test system: PDGFRB; settings: read-out: apparent Kd; compound concentrations: 100 nM and 1000 nM (sheet 'Samples'), CATDS: 0.21575328371949701; n = 1
[33] = test system: AGPS; settings: read-out: apparent Kd; compound concentrations:100 nM and 1000 nM (sheet 'Samples'); n = 1
[34] = test system: COX5A; settings: read-out: apparent Kd; compound concentrations:100 nM and 1000 nM (sheet 'Samples'); n = 1
[35] = test system: TGFBR1; settings: read-out: apparent Kd; compound concentrations:100 nM and 1000 nM (sheet 'Samples'); n = 1
[36] = test system: PIK3C2A; settings: read-out: apparent Kd; compound concentrations:100 nM and 1000 nM (sheet 'Samples'); n = 1
[37] = test system: PRKCI; settings: read-out: apparent Kd; compound concentrations:100 nM and 1000 nM (sheet 'Samples'); n = 1
[38] = test system: PYGL; settings: read-out: apparent Kd, n = 1
[39] = test system: RPS6KA3; settings: read-out: apparent Kd; compound concentrations:100 nM and 1000 nM (sheet 'Samples'); n = 1
[40] = test system: STK16; settings: read-out: apparent Kd; compound concentrations:100 nM and 1000 nM (sheet 'Samples'); n = 1
[41] = test system: NCL; settings: read-out: apparent Kd; compound concentrations: 100 nM and 1000 nM (sheet 'Samples'), CATDS: 0.116162101404393; n = 1
[42] = test system: PIK3C3; settings: read-out: apparent Kd; compound concentrations: 100 nM and 1000 nM (sheet 'Samples'), CATDS: 0.115592517664726; n = 1
[43] = test system: PIK3CB; settings: read-out: apparent Kd; compound concentrations: 100 nM and 1000 nM (sheet 'Samples'), CATDS: 0.13740958062808101; n = 1
[44] = test system: TAOK3; settings: read-out: apparent Kd; compound concentrations: 100 nM and 1000 nM (sheet 'Samples'), CATDS: 0.106339903242866; n = 1
[45] = test system: GSK3A; settings: read-out: apparent Kd; compound concentrations: 100 nM and 1000 nM (sheet 'Samples'), CATDS: 0.49410987745455298; n = 1
[46] = compound concentrations:100 nM and 1000 nM (sheet 'Samples')

COc1cc2ncn(-c3cc(OCCc4ccccc4)c(C(N)=O)s3)c2cc1OC [GSK204925A]
potency estimated from few doses ([1]; compound concentrations: 100 nM and 1000 nM (sheet 'Samples'), CATDS: 0.131386999232284): 2300 nM
potency estimated from few doses ([2]; compound concentrations: 100 nM and 1000 nM (sheet 'Samples'), CATDS: 0.150950387905983): 1570 nM
potency estimated from few doses ([3]; CATDS: 0.14753696988114701): 1660 nM
potency estimated from few doses ([4]; CATDS: 0.56668098220649099): 137 nM
potency estimated from few doses ([5]; compound concentrations: 100 nM and 1000 nM (sheet 'Samples'), CATDS: 0.17515611913919399): 1100 nM
potency estimated from few doses ([6]; compound concentrations: 100 nM and 1000 nM (sheet 'Samples'), CATDS: 0.13311346938063801): 2210 nM

CS(=O)(=O)CCNCc1ccc(-c2ccc3ncnc(Nc4ccc(OCc5ccccc5)c(Cl)c4)c3c2)o1.Cl [GW574783B_PKIS1]
potency estimated from few doses [7, 46]: 1950 nM
potency estimated from few doses [8]: 156 nM
potency estimated from few doses [9]: 1710 nM
potency estimated from few doses [10]: 1950 nM
potency estimated from few doses [11, 46]: 1200 nM

NCC1CCC(CNc2nc(NCc3ccccc3OC(F)(F)F)ncc2[N+](=O)[O-])CC1 (stereo not drawn) [BIRZ0518XX]
potency estimated from few doses [12, 46]: 1960 nM
potency estimated from few doses [1, 46]: 1970 nM
potency estimated from few doses [2, 46]: 1210 nM
potency estimated from few doses [13]: 249 nM
potency estimated from few doses [14]: 1110 nM
potency estimated from few doses [15]: 517 nM
potency estimated from few doses [16, 46]: 2280 nM
potency estimated from few doses [5, 46]: 1290 nM
potency estimated from few doses [17]: 648 nM
potency estimated from few doses [18]: 40.3 nM
potency estimated from few doses [19]: 2020 nM
potency estimated from few doses [6, 46]: 1910 nM
potency estimated from few doses [20]: 1030 nM

Cc1nnc(-c2ccc(C)c(-c3ccc(C(=O)NCc4ccc(Cl)cc4)cc3)c2)o1 [GW708893X]
potency estimated from few doses ([7]; compound concentrations: 100 nM and 1000 nM (sheet 'Samples'), CATDS: 6.7196554082181503E-2): 1820 nM
potency estimated from few doses ([12]; compound concentrations: 100 nM and 1000 nM (sheet 'Samples'), CATDS: 5.9892362604304798E-2): 2380 nM
potency estimated from few doses ([1]; compound concentrations: 100 nM and 1000 nM (sheet 'Samples'), CATDS: 8.2030939692010002E-2): 1220 nM
potency estimated from few doses [21]: 2160 nM
potency estimated from few doses [22]: 1340 nM
potency estimated from few doses ([16]; compound concentrations: 100 nM and 1000 nM (sheet 'Samples'), CATDS: 7.0817886716783296E-2): 1630 nM
potency estimated from few doses ([3]; CATDS: 8.1065909718248605E-2): 1250 nM
potency estimated from few doses ([23]; CATDS: 7.7313280603985193E-2): 1370 nM
potency estimated from few doses ([11]; compound concentrations: 100 nM and 1000 nM (sheet 'Samples'), CATDS: 6.8216764859784895E-2): 1760 nM
potency estimated from few doses ([5]; compound concentrations: 100 nM and 1000 nM (sheet 'Samples'), CATDS: 0.112965714749218): 726 nM
potency estimated from few doses [24]: 2220 nM
potency estimated from few doses [25]: 1590 nM
potency estimated from few doses [26]: 1960 nM
potency estimated from few doses [27]: 1810 nM

Cl.Cn1c(=O)c(Oc2ccc(F)cc2F)cc2cnc(NCC(C)(C)O)nc21 [RO3308967-001]
potency estimated from few doses ([28]; compound concentrations: 100 nM and 1000 nM (sheet 'Samples'), CATDS: 0.168792750193444): 1780 nM
potency estimated from few doses ([29]; compound concentrations: 100 nM and 1000 nM (sheet 'Samples'), CATDS: 0.54620788714076096): 44 nM
potency estimated from few doses [30]: 1600 nM
potency estimated from few doses ([23]; CATDS: 0.40894707261739799): 76.7 nM

Cc1cccc(Nc2ncc(-c3ccccc3)o2)c1 [GW632046X]
potency estimated from few doses ([28]; compound concentrations: 100 nM and 1000 nM (sheet 'Samples'), CATDS: 0.18601551584516901): 1420 nM
potency estimated from few doses [31]: 26.1 nM
potency estimated from few doses ([11]; compound concentrations: 100 nM and 1000 nM (sheet 'Samples'), CATDS: 0.20642475044215899): 1000 nM
potency estimated from few doses [32]: 873 nM

Cc1cc(N2Cc3ccccc3C2)nc(Nc2ccc(S(=O)(=O)N3CCOCC3)cc2)n1.Cl [GSK1669917A]
potency estimated from few doses ([28]; compound concentrations: 100 nM and 1000 nM (sheet 'Samples'), CATDS: 0.38079622737555602): 1290 nM
potency estimated from few doses ([3]; CATDS: 0.29465532437802699): 2170 nM
potency estimated from few doses ([11]; compound concentrations: 100 nM and 1000 nM (sheet 'Samples'), CATDS: 0.33555608244827101): 1640 nM

Cn1cc(C2=C(c3cn(-c4ccccc4)c4ccccc34)C(=O)NC2=O)c2ccccc21 [RO0318564-000]
potency estimated from few doses ([12]; compound concentrations: 100 nM and 1000 nM (sheet 'Samples'), CATDS: 1): 2080 nM

Fc1ccc(-c2cc(-c3c[nH]nc3-c3ccccn3)ccn2)cc1 [GW680975X]
potency estimated from few doses [33]: 1790 nM
potency estimated from few doses [34]: 132 nM
potency estimated from few doses [35]: 960 nM

CCCC(=O)Nc1n[nH]c2ncccc12 [SB-601436]
potency estimated from few doses [28, 46]: 2140 nM
potency estimated from few doses [29, 46]: 1310 nM
potency estimated from few doses [36]: 2470 nM
potency estimated from few doses [37]: 2080 nM
potency estimated from few doses [38, 46]: 2170 nM
potency estimated from few doses [39]: 1890 nM
potency estimated from few doses [40]: 1480 nM

Cc1nc(Nc2cnn(C3CCNCC3)c2)nc2c1N(C)C(=O)c1cc3ccccc3cc1N2C [HTH-01-015]
potency estimated from few doses ([12]; compound concentrations: 100 nM and 1000 nM (sheet 'Samples'), CATDS: 0.123501580073808): 1310 nM
potency estimated from few doses ([1]; compound concentrations: 100 nM and 1000 nM (sheet 'Samples'), CATDS: 0.10314044451286999): 1870 nM
potency estimated from few doses ([16]; compound concentrations: 100 nM and 1000 nM (sheet 'Samples'), CATDS: 9.8973729248026707E-2): 2060 nM
potency estimated from few doses ([3]; CATDS: 0.112091584059978): 1580 nM
potency estimated from few doses [41]: 1470 nM
potency estimated from few doses [42]: 1480 nM
potency estimated from few doses [43]: 1080 nM
potency estimated from few doses ([38]; compound concentrations: 100 nM and 1000 nM (sheet 'Samples'), CATDS: 9.7642966529981307E-2): 2120 nM
potency estimated from few doses [44]: 1760 nM

COc1ccc(C2=C(c3cn(C)c4ccccc34)C(=O)NC2=O)cc1 [RO0317257-000]
potency estimated from few doses ([28]; compound concentrations: 100 nM and 1000 nM (sheet 'Samples'), CATDS: 0.26872629517394703): 1840 nM
potency estimated from few doses [45]: 529 nM
potency estimated from few doses ([4]; CATDS: 0.30722908276371202): 1310 nM
